Measured values reported in the supplement of paper PMC6555819.

How the values were obtained:
Test in all cases: PBM binding z-score (relative to random genomic background probes); higher = stronger binding; sequences stand for … in GC…GCGATTGACAGCGTAGAATGAAGG
[1] = system: FXR:RXRa (NR concentration 270 nM, RXRa partner concentration 90 nM)
In short: (§1)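 Random background probes are the reference for binding z-scores. These scores derive from regression-normalized fluorescence on custom Agilent 4×180K protein-binding microarrays incubated 1 h with ligand-free nuclear receptor dimers. Binding was detected with antibodies against each partner (one per run).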

[2] = system: LXRa:RXRa (NR concentration 270 nM, RXRa partner concentration 90 nM)
In short: as §1

[3] = system: LXRa homodimer (NR concentration 270 nM)
In short: as §1

[4] = system: LXRb:RXRa (NR concentration 270 nM, RXRa partner concentration 90 nM)
In short: as §1

[5] = system: LXRb homodimer (NR concentration 270 nM)
In short: as §1

[6] = system: PPARa:RXRa (NR concentration 270 nM, RXRa partner concentration 90 nM)
In short: as §1

[7] = system: PPARg:RXRa (NR concentration 180 nM, RXRa partner concentration 90 nM)
In short: as §1

[8] = system: PPARg:RXRa 270nM:90nM, anti-RXR (NR concentration 270 nM, RXRa partner concentration 90 nM)
In short: as §1

[9] = system: PPARg:RXRa 30nM:10nM, anti-RXR (NR concentration 30 nM, RXRa partner concentration 10 nM)
In short: as §1

[10] = system: PPARg:RXRa 90nM:30nM, anti-RXR (NR concentration 90 nM, RXRa partner concentration 30 nM)
In short: as §1

Sequence | PBM binding z-score [1] | PBM binding z-score [2] | PBM binding z-score [3] | PBM binding z-score [4] | PBM binding z-score [5] | PBM binding z-score [6] | PBM binding z-score [7] | PBM binding z-score [8] | PBM binding z-score [9] | PBM binding z-score [10]
TCTTGTAGATCAACAGGAGGTTAAGCAAGATCGA | 0.257 | 0.838 | -0.069 | 0.853 | -0.368 | 1.48 | 0.076 | 1.47 | 2.39 | 1.74
CCCTACGGGTCACTCCAGGTTATAGCATCGGAGT | 5.25 | 7.47 | 2.12 | 5.1 | 0.052 | 4.21 | 2.65 | 3.2 | 0.655 | 1.6
GGAACGAGGGCATGCGAGTTGATAGCATGGCGAT | 0.758 | 0.468 | -0.615 | -0.143 | -1.37 | 1.35 | 0.979 | 0.516 | -0.248 | 0.117
ACTAGCAGGCCAAGTTTGGGTCACTCATACAAAG | 0.242 | 0.317 | -0.104 | 0.786 | -0.557 | 1.28 | 0.573 | 0.501 | -0.211 | -0.146
TAGCCTAGGTCATTCGGGGGCCAGTATAGAAAGC | 5.41 | 4.7 | 1.38 | 5.3 | 9.24 | 4.26 | 3.69 | 4.12 | 1.38 | 3.17
CCTGCTAGGTTAATGGTCAGCTAAAGCAGCTCGC | -0.16 | 0.22 | -0.415 | 0.0198 | -0.231 | 0.798 | 1.47 | 3.16 | 0.835 | 2.53
TCTCGGAGGACACGAAAGATCAGAGCTCGACATC | -0.277 | 0.0528 | -0.431 | -0.144 | -0.969 | 0.328 | 0.493 | 0.915 | 2.54 | 1.17
ATAAGTAGGTTATCGGGTCATTCAGTTTGCGCAT | 3.42 | 3.08 | 1.77 | 3.11 | 1.39 | 5.07 | 7.54 | 6.6 | 3.83 | 6.09
TGTCAAAGTACAAAGGTAACGTAAGTATCCACAC | 0.237 | 0.465 | -0.185 | 0.542 | -0.294 | 1.67 | 3.64 | 4.32 | 1.97 | 3.96
TCTAGTTGGTCATAGGTCACACACTCGAAATGCG | 3.07 | 3.34 | 1.99 | 3.31 | 1.25 | 4.96 | 8.97 | 8.03 | 8.3 | 8.57
ACTTTTAGTTGAGACGAGGGCAACCGATAGGTTG | 0.762 | 0.517 | -0.32 | 0.176 | 0.689 | 0.546 | 0.448 | 0.362 | 0.289 | 0.332
AGAATGAGGTTACCAAGGATCAGGGAAACGCTTG | 1.77 | 4.49 | -0.144 | 2.06 | -0.102 | 3.69 | 2.58 | 2.47 | 1.09 | 1.97
CTGACTGGGGCAAGGTTACCATAACGCACAGCCA | 0.457 | 0.792 | -0.00434 | 1.54 | -0.221 | 2.63 | 4.03 | 4.4 | 1.45 | 3.67
TGAATGAGCTTATAAGATCAGGGAACGTTGCAAA | -0.538 | -0.891 | -0.553 | -0.584 | -0.76 | -0.485 | -0.117 | -0.382 | 0.0852 | -0.46
GATACAGGGTCAAGGCCAGAGGACGCGTATTGAT | 6.78 | 4.13 | -0.101 | 3.54 | -0.0333 | 5.49 | 6.03 | 5.55 | 2.01 | 4.12
TCGAGTAGGTTAGAGGCATTCAGAATGGCGTCGA | 0.0736 | -0.18 | -0.53 | -0.336 | -1.72 | 0.422 | 1.22 | 2.66 | 1.4 | 2.27
GGAACGAAGGCAAAGTTGATAGCATCTGTCGACG | -0.685 | -0.726 | -0.64 | -0.769 | -1.04 | 1.16 | 2.69 | 4.58 | 2.36 | 4.01
CCAGACAGGTGAAAGGTAACTCTGTCTGGTACGC | 0.257 | 1.07 | -0.318 | 0.89 | -0.274 | 3.45 | 5.57 | 6.03 | 4.71 | 5.8
AGTCAAAGTTCAGGACGAGGCAACGTAAAGCACG | 3.7 | 3.55 | 1.2 | 1.5 | -0.0334 | 3.22 | 4.51 | 4.56 | 1.57 | 3.42
CGACCTAGGTCAAGGACAGTGAATCTCCGCACGC | 4.5 | 2.95 | -0.0211 | 2.07 | -0.684 | 3.94 | 3.55 | 3.19 | 0.64 | 1.86
CCTTACGGGTCACGAGGTTATAGCACGACGAGCG | 6.74 | 4.6 | 0.401 | 4.02 | -0.321 | 5.94 | 7.45 | 6.6 | 3.13 | 5.31
GCATAGAGGTAATACAAGGTGAAAGTCCGATTGT | 1.25 | 3.39 | -0.00697 | 1.1 | -0.79 | 1.51 | 0.691 | 0.857 | 0.448 | 0.729
TTACCAAGGTGAAAGGTCGTTGTTGCACGCCTTG | 3.74 | 3.17 | 0.187 | 3.12 | -0.415 | 5.29 | 8.39 | 7.47 | 6.57 | 8.04
GCTAGTTGGTCAGTAATAGGTCACACACCGGTCG | 1.19 | 1.72 | 1.74 | 1.77 | 0.0415 | 2.79 | 1.44 | 2.52 | 0.756 | 1.82
